The text below walks through data of ChEMBL document CHEMBL3988442, “University of Dundee, Small-Polar-MMV Screening Library” (2021).

For this assay, the target named is AMP-activated protein kinase, AMPK (Homo sapiens) (UniProt P54646+O43741+P54619+Q9UGJ0+Q9Y478+Q13131+Q9UGI9). In words: AMP-dependent Kinase enzyme assay. An in vitro enzyme assay that detects ADP turnover that is directly proportional to AMPK activity. This uses naive AMPK that is activated during the assay with MK-8722. The assay is classed as functional. Also noted: scale not given: direction of the effect not stated beside the values. Particulars: 30 µM.
Take `CN1CC(C(=O)NCCc2ccc(F)c(Br)c2)CC1=O` (stereo not given): the Percent Effect came to 5.17%.
For `CN1CCC(Nc2ccc(Cl)cc2OCC(F)(F)F)C1=O` (stereo not given) the value was -3.53%.
For `N#Cc1c(N)nc2c(c1C1CCOC1)CCc1cc(O)ccc1-2` (stereo not given) the value was 32%; for `Clc1ccc2cccnc2c1CNC1CCc2ncnn2C1` (stereo not given), 3.85%.
For the compound `CC(C)C1CCCN1C(=O)Nc1ccc(=O)n(C)c1` (stereo not given), the Percent Effect was 56.6%.
Consider `Cc1ccc(-c2cc(CNC(=O)NC3CCCCNC3=O)on2)cc1` (stereo not given), for which the Percent Effect was -0.304%.
Take `c1ccc(OCCCn2ccnc2-c2cn(C3CCNCC3)nn2)cc1`: the Percent Effect was -1.92%.
Turning to `CC(O)c1cccc(OCc2ccon2)c1` (stereo not given), the Percent Effect came out at 4.94%.
Take `C=Cn1cc(CN2CCC(c3ncc(Cl)cc3S(C)(=O)=O)CC2)c(C)n1`: the Percent Effect amounted to 13.4%.
`CCn1nc(C)c(NC(=O)CN(C)C(C)c2nccs2)c1C` (stereo not given): the Percent Effect is -6.11%.
Regarding `CC(=O)N1CCc2nc(N(C)C)nc(NCCc3ccccc3)c2CC1`, the Percent Effect came to 3.82%.
For `Cc1ccc(CN2CCS(=O)(=O)C(C)(C)C2)cc1C` the value was -0.279%.
Regarding `Cc1cc(-c2cnc(N3CCCC(C)C3)nc2C(C)C)on1` (stereo not given), the Percent Effect is 10.4%.
On to `Cc1cc(CN(C)C(=O)CC(C)C)no1`, for which the Percent Effect was 0.491%.
Take `CC(O)CN1CCN(Cc2coc(-c3ccccc3)n2)CC1` (stereo not given): the Percent Effect was -7.2%.
With `COCCNC(=O)N1CCN(c2cc(F)ccc2F)CC1`, the Percent Effect worked out at 7.95%.
`O=C(NC1CCOCC1)c1cccc(C2CCCNC2)c1` (stereo not given): the Percent Effect was 2.1%.
As for `CCNc1ncc(C(=O)NCc2csc(-c3ncccn3)n2)cn1`, the Percent Effect came out at 3.97%.
In the case of `Cc1cc(C)n(C2CN(C(=O)c3cn4ccsc4n3)C2)n1`, the Percent Effect was -4.27%.
Take `Cc1ncc(CNC(CCO)C2CCCCC2)s1` (stereo not given): the Percent Effect is 4.05%.
For `COc1ccc2c(c1)OCC(Cc1cc(C(=O)N3CCCC3)ccn1)C2` (stereo not given) the value was 0.531%; for `CNC(=O)C(C)NC(=O)c1cc(COc2ccc(OC)cc2Cl)[nH]n1` (stereo not given), -1.41%; for `O=C(NCc1ccc(-n2cncn2)nc1)c1cnccn1`, -5.91%.
As for `COCCN1CCCC2(CCN(c3cc(C)c(C#N)c(C)n3)C2)C1=O` (stereo not given), the Percent Effect was -7.22%.
With `CCC(=O)Nc1cccc(OCC(=O)N[C@@H]2C[C@H]3CC[C@@H]2C3)c1`, the Percent Effect is 3.88%.
In the case of `CCOCCC(=O)N(CCC#N)c1ccc(C)c(C)c1`, the Percent Effect is -0.0952%.
With `Fc1ccc(OCCCNC2=NCCN2)cc1`, the Percent Effect was -0.85%.
In the case of `Cc1cc(C(=O)NCCC(=O)N2CCCc3ccccc32)no1`, the Percent Effect was -5.97%.
Consider `Cc1ccc2ncccc2c1CN1CC[C@H](N(C)C)[C@H](CCC(=O)O)C1`, for which the Percent Effect is -2.6%.
Under `CC1(C)CN(c2cc(C3CC3)ncn2)C[C@]1(C)O` stands 30.7%.
Turning to `O=C(NCc1cccnc1N1CCCCC1)c1ccc2cc[nH]c2c1`, the Percent Effect was 1.26%.
Turning to `CNC(=O)c1ccnc(CC2COc3c(cccc3OC)C2)c1` (stereo not given), the Percent Effect stood at 7.88%.
Take `COc1ccc(S(=O)(=O)C2CCN(C(=O)c3cc(C)cs3)CC2)cc1`: the Percent Effect was 2.13%.
Turning to `O=C1CCCCCN1Cc1nc(C2(c3ccc(F)cc3)CCOC2)no1` (stereo not given), the Percent Effect was 8.29%.
Take `O=S(=O)(NCCCn1cncn1)c1ccc2c(c1)CCO2`: the Percent Effect came out at 4.51%.
Under `Cc1nn(C)c(C)c1-c1ccc(=O)n(C(C)C(=O)NC2CC2)n1` (stereo not given) stands 9.59%; under `COc1coc(CN2CCCC3(CCC(=O)N(CC4CC4)C3)C2)cc1=O` (stereo not given), 8.74%.
`Cc1cc(C(=O)Nc2ccc(OCCN3CCN(C)CC3)cc2)[nH]n1`: the Percent Effect stood at 14.7%.
Regarding `CC(C)c1nnc2n1CCN(Cc1cccc3c1OCCO3)C2`, the Percent Effect worked out at 12.9%.
Consider `CCCN(CCc1ccccn1)C(=O)CCc1cnn(C)c1`, for which the Percent Effect is 4.13%.
